Inconclusive results are not listed. Calls of active or inactive are those of the source. Unless noted, calls come from the whole dose curve; as a rule, active = well fitted curve in the direction sought with a large enough effect in the repeat runs; inconclusive = weak or mixed curves; inactive = no such curve, though single readings can be large; an effect the other way counts as inactive or inconclusive.
Columns and labels:
[1] = qHTS assay for small molecule agonists of the p53 signaling pathway (AID 651631; calls by dose curve; note: nearly all actives have a fitted effect of over 15% in size)
Summary of the method: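 Agonist mode screen using a stably integrated beta-lactamase gene under p53 response elements in HCT-116 cells. Compound exposure lasts 16 h at 37 °C; fluorescence intensity is measured following 2 h FRET substrate loading.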

[2] = qHTS assay for small molecules that induce genotoxicity in human embryonic kidney cells expressing luciferase-tagged ATAD5 (AID 651632); note: nearly all actives have a fitted effect of over 15% in size
Summary of the method: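 A rise in luciferase signal from ATAD5-tagged HEK293T cells marks genetic stress. Cells were exposed to compounds for 16 hr at 37C, 5% CO2, then luciferase was quantified after a 30 min room-temperature incubation with Amplite.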

[3] = qHTS assay for small molecule agonists of the p53 signaling pathway - cell viability (AID 651633; calls by dose curve;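 note: p53RE-bla HCT reporter cells with a stable beta-lactamase p53 reporter; series mostly up to about 83 µM; nearly all actives have a fitted effect of over 30% in size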)
Summary of the method: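 p53RE-bla cells were treated with compound for 16 hours at 37 C. Cytotoxicity was then measured as CellTiter-Glo luminescence after 30 min at room temperature.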

[4] = qHTS assay for small molecules that induce genotoxicity in human embryonic kidney cells expressing luciferase-tagged ATAD5 - cell viability (AID 651634; calls by dose curve; note: nearly all actives have a fitted effect of over 25% in size)
Summary of the method: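 Cytotoxicity counter-readout: after 15.5 hr compound treatment at 37C, live-cell protease activity in ATAD5-luciferase HEK293T cells measured by CellTiter-Fluor fluorescence, 30 min development at 37C.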

[5] = qHTS assay for small molecule disruptors of the mitochondrial membrane potential - cell viability (AID 720634; calls by dose curve;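 note: human HepG2 liver cancer cells; series mostly up to about 83 µM; nearly all actives have a fitted effect of over 20% in size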)
Summary of the method: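 Cytotoxicity was quantified from ATP content by CellTiter-Glo luminescence in the same wells as the MMP dye read-out. HepG2 (2,000 cells/well) were plated overnight and exposed to compounds for 1 hr at 37 C.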

[6] = qHTS assay for small molecule disruptors of the mitochondrial membrane potential (AID 720635)
Summary of the method: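 HepG2 cells exposed to compound 1 hr at 37C, then Mito-MPS dye 30 min. Ratio read of aggregate (540/590 nm) versus monomer (490/535 nm) fluorescence.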

[7] = qHTS assay to test for compound auto fluorescence at 590 nm (red) in HepG2 cells (AID 720674)
Summary of the method: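 HepG2 cells, 2,000 per well in MEM with 10% FBS, attached overnight at 37 C, then got 23 nL compound or DMSO. After 1 hr at 37 C, 5% CO2, red fluorescence was read at 540/590 nm against Rose Bengal sodium as reference.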

[8] = qHTS assay to test for compound auto fluorescence at 535 nm (green) in HepG2 cells (AID 720675)
[9] = qHTS assay to test for compound auto fluorescence at 460 nm (blue) in HEK293 cells (AID 720678)
Summary of the method: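 Auto fluorescence in the blue band was quantified as triamterene equivalency. HEK293 cells were seeded at 2,000/well, dosed after a 4-5 hr attachment, and kept overnight at 37C before the 405/460 nm reading.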

[10] = qHTS assay to test for compound auto fluorescence at 590 nm (red) in HEK293 cells (AID 720679)
Summary of the method: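 Autofluorescence equivalency to Rose Bengal sodium, 540/590nm, in HEK293 cells exposed overnight to 23 nL compound per well.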

[11] = qHTS assay to test for compound auto fluorescence at 535 nm (green) in HEK293 cells (AID 720680)
[12] = qHTS assay to test for compound auto fluorescence at 460 nm (blue) in HEK293 cell free culture (AID 720681)
Summary of the method: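 Compounds were added to cell-free DMEM with 10% FBS and fluorescence read directly. The blue channel used 405 nm excitation and 460 nm emission, with triamterene as the reference fluorophore.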

[13] = qHTS assay to test for compound auto fluorescence at 535 nm (green) in HEK293 cell free culture (AID 720682)
Summary of the method: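 No cells present: wells hold DMEM supplemented with 10% FBS, into which compound or vehicle is pinned. Green emission is then recorded (485 nm excitation, 535 nm emission) and scaled to fluorescein.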

[14] = qHTS assay to test for compound auto fluorescence at 590 nm (red) in HEK293 cell free culture (AID 720683)
Summary of the method: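 Cell-free wells of DMEM with 10% FBS received compound, and intrinsic fluorescence was read at excitation/emission 540/590 nm. Values expressed as equivalence to Rose Bengal sodium.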

[15] = qHTS assay to test for compound auto fluorescence at 590 nm (red) in HepG2 cell free culture (AID 720684)
Summary of the method: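 Auto fluorescence equivalency versus Rose Bengal sodium, red channel Ex/Em 540/590 nm; compounds in cell-free MEM/10% FBS; DMSO vehicle control.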

[16] = qHTS assay to test for compound auto fluorescence at 460 nm (blue) in HepG2 cell free culture (AID 720685)
Summary of the method: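 Cell-free plates of MEM plus 10% FBS received 23 nL compound or DMSO vehicle; blue-channel (405/460 nm) intensity scored against triamterene as reference fluorophore.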

[17] = qHTS assay to test for compound auto fluorescence at 535 nm (green) in HepG2 cell free culture (AID 720686)
[18] = qHTS assay to test for compound auto fluorescence at 460 nm (blue) in HepG2 cells (AID 720687)
Summary of the method: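 HepG2 cells in MEM with 10% FBS, attached overnight at 37 C, were exposed to compound or DMSO for 1 hr at 37 C, 5% CO2. Blue fluorescence was read at 405/460 nm, with triamterene as reference fluorophore.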

[19] = biological target: Glucocorticoid receptor (Homo sapiens) (UniProt P04150); experiment: qHTS assay to identify small molecule agonists of the glucocorticoid receptor (GR) signaling pathway (AID 720691; active = well fitted activation curve with a large enough effect in the signal ratio in the repeat runs, not every such curve was filed as active; the % refers to the signal ratio)
Glucocorticoid receptor (Homo sapiens), sequence (P04150 whole entry, looked up): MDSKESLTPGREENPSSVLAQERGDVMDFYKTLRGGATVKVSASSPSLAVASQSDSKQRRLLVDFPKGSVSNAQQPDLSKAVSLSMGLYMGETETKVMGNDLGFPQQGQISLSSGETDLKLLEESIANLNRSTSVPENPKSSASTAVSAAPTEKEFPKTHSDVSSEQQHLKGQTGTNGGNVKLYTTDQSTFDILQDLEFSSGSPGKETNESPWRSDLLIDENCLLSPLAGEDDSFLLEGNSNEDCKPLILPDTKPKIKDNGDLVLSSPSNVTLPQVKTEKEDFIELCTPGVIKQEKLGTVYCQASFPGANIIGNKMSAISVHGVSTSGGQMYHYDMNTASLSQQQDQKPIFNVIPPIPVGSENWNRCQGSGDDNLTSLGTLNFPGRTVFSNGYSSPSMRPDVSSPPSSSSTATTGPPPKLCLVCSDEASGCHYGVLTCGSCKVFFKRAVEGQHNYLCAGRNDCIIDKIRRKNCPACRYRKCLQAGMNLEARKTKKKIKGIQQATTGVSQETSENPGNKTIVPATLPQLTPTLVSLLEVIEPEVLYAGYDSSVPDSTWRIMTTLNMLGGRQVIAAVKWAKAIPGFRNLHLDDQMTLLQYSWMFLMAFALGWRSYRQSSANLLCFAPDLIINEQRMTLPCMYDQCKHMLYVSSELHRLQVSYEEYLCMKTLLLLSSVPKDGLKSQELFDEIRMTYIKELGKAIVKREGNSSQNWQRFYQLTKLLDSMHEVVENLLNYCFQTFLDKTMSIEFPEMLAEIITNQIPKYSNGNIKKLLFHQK
Summary of the method: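 Agonist-mode qHTS in HeLa cells stably expressing a glucocorticoid-response-element beta-lactamase reporter. Fluorescence intensity read with FRET substrate (2 h, room temperature) after 18 h compound treatment at 37 C.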

[20] = biological target: Glucocorticoid receptor (Homo sapiens) (UniProt P04150); experiment: qHTS assay to identify small molecule antagonists of the glucocorticoid receptor (GR) signaling pathway (AID 720692; active = well fitted inhibition curve with a large enough effect in the signal ratio in the repeat runs, not every such curve was filed as active; the % refers to the signal ratio)
Summary of the method: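 Inhibition of dexamethasone-driven (5 nM final) beta-lactamase expression was measured in GRE-reporter HeLa cells over 18 h at 37C. Fluorescence was read after 2 h with the B/G FRET substrate at room temperature.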

Measured: Potency

Clc1ccc(C(Cl)(Cl)Cl)cc1
inactive: all assays above

ClCc1ccccn1
not listed: [9]
inactive: all other assays above

Nc1ccc2ccccc2c1
not listed: [7] | [19] | [20]
inactive: all other assays above

CNC(=O)Oc1cccc2c1OC(C)(C)C2
not listed: [9]
inactive: all other assays above

[CH3][Sn]([Cl])([Cl])[Cl]
not listed: [7]
inactive: all other assays above

ClC(Cl)(Cl)c1ccccc1
not listed: [9]
inactive: all other assays above
